PLK1 PBD block = PLK1 (human) polo-box domain binding inhibition; Plk1 PBD binding of FITC phosphopeptide, fluorescence polarization; Potency, µM, actives largely listed as inhibitors; hit rate 2.8% among 360,000; also: series mostly up to about 57 µM; nearly all actives have a fitted effect of over 65% in size
Target sequence (P53350 whole entry, looked up, the tested form may be a part): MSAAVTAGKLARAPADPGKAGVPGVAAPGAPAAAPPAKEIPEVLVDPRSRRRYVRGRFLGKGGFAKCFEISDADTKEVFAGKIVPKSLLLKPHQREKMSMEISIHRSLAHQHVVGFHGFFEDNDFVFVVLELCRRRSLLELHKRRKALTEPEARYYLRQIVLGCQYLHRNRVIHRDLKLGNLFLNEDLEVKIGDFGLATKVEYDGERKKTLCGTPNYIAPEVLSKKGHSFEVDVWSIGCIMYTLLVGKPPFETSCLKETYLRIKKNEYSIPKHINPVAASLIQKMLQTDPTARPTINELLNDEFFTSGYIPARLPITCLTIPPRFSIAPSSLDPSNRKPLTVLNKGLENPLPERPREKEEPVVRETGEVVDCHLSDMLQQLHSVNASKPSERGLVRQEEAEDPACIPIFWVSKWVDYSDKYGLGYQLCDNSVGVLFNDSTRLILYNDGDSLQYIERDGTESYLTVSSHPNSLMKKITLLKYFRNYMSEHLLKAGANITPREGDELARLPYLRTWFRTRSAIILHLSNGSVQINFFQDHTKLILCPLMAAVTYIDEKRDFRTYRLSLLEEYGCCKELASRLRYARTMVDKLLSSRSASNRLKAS
HP1b binding inh = blocks HP1-beta chromodomain binding to methylated histone tails | AlphaScreen HP1-beta / biotin-H3K9me3 peptide binding | Potency, µM (series often up to 114 µM), most hits filed as inhibitors | hit rate 0.56% among 390,000; also: nearly all actives have a fitted effect of over 70% in size
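Compound inhibition of the preformed complex between 50 nM HP1-beta and 50 nM biotinylated H3K9me3 peptide was read by AlphaScreen. Buffer was PBS pH 7.4 with 0.01% Tween-20. Incubations ran 30 min at room temperature, with 10 ug/mL donor/acceptor beads.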
G9a inh = inhibitors of human histone lysine methyltransferase G9a. Q96KQ7. G9a H3K9 monomethylation, AlphaScreen, 2 h. Potency, µM (top dose mostly 102 µM), most hits filed as inhibitors. hit rate 8.8% among 350,000. AID 504332; also: nearly all actives have a fitted effect of over 75% in size
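Methyltransferase reactions run at room temperature for 2 h (20 nM enzyme, 500 nM biotin-H3K9 peptide, 20 uM SAM) after a 15 min compound preincubation; product detected by AlphaScreen beads and anti-H3K9me1 antibody.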
BAZ2B inh = BAZ2B (human) inhibition | hit rate 4.4% among 360,000 | Potency, µM (top dose mostly 114 µM), actives largely listed as inhibitors | AlphaScreen BAZ2B-H3K14Ac peptide displacement; also: nearly all actives have a fitted effect of over 60% in size
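Multi-concentration screen (max 110 uM) measuring displacement of acetylated histone H3 peptide from BAZ2B by AlphaScreen, using 50 nM protein, 50 nM peptide and 10 ug/mL streptavidin donor plus Ni-chelate acceptor beads.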
JMJD2A Tudor inh = blocks the human JMJD2A Tudor domain; O75164; AlphaScreen JMJD2A-Tudor / H3K4me3 peptide binding; Potency, µM (highest dose often 114 µM), most hits filed as inhibitors; hit rate 4.4% among 390,000; also: nearly all actives have a fitted effect of over 50% in size
Sfp inh = Sfp phosphopantetheinyl transferase inhibition. Q9F4F7. Potency, µM, most hits filed as inhibitors. Biochemical Sfp PPTase activity, qHTS. hit rate 3.5% among 310,000;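 also: the enzyme is Sfp with the accession as filed and its product quenches rhodamine fluorescence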
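Buffer: 50 mM Hepes-Na pH 7.6, 10 mM MgCl2, 0.01% Nonidet P-40, 0.01% BSA. Enzyme 15 nM, pre-exposed to compound 15 min; substrates then added and fluorescence change tracked over 30 min.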
Hits are given with their value; n = inactive; u = inconclusive; x = not tested or not shown; [ ] = remark or other dose. The list is not random: actives were taken first. Their share in the collection is about 12%. Calls follow the shape of the dose curve; as a rule, active = well fitted curve in the direction sought with a large enough effect; inconclusive = small, poorly fitted or top-dose-only effect, or another doubt; inactive = no such curve, though single readings can be large; an effect the other way counts as inactive or inconclusive.

SMILES	PLK1 PBD block	HP1b binding inh	G9a inh	BAZ2B inh	JMJD2A Tudor inh	Sfp inh
COc1ccc(OC)c(Nc2c3c(nc4ccccc24)CCC3)c1	n	n	n	n	u	n
O=S(=O)(Nc1ccccc1F)c1cccc(NC(=S)NCCN2CCOCC2)c1	0.947µM	u	x	x	39.8µM	x
N#Cc1ccccc1OCC(=O)Nc1ccc2c(c1)OCO2	n	x	x	x	x	x
CC(=O)N1CC(C)Sc2ccc(S(=O)(=O)NCc3ccc(Cl)cc3)cc21 (stereo not given)	n	n	n	n	n	n
CCCC/C=C/[C@H](c1ccccc1)[C@H](CO)Cc1cnc2ccccc2c1	x	n	x	x	n	n
Cc1ccc(N2CC(C(=O)Nc3nnc(SCC(=O)NCC4CCCO4)s3)CC2=O)cc1C (stereo not given)	n	n	40µM	n	n	n
CC(C)NC(=O)/C(C#N)=C/c1ccc(N(C)C)o1	n	n	50µM	n	n	n
CN(C)CCNC(=O)/C(=C/c1ccc(-c2cccc([N+](=O)[O-])c2)o1)NC(=O)c1ccccc1	n	n	n	n	n	n
COc1ccc(-c2nc(C)c(CCNC(=O)c3cccc(C)c3)s2)cc1OC	x	n	n	n	n	x
COC(=O)c1cc(OC)c(OC)cc1NC(=O)CSc1ccccc1	n	n	n[0.501 µM]	n	n	n
Oc1cccc2c(NC(=S)Nc3ccc(SC(F)F)cc3)cccc12	n	u	40µM	45µM	u	u
CC(=O)Nc1nonc1-c1nnc(SCC(=O)Nc2c(C)cccc2C)n1-c1ccccc1	x	n	n	n	n	x
CCCCN(C(=O)c1c(-c2ccccc2)noc1C)c1c(N)n(CCC)c(=O)[nH]c1=O	n	n	x	x	n	x
COc1cc(C2C(C(=O)c3ccco3)=C(O)C(=O)N2Cc2cccnc2)cc(OC)c1OC (stereo not given)	n	n	x	n	89.1µM	n
C=CCNC(=O)COC(=O)c1ccc(Sc2nncn2C)c([N+](=O)[O-])c1	u	n	n	n	n	n
COc1ccc(N=C2S/C(=C\c3ccc(N4CCOCC4)o3)C(=O)N2CCc2c[nH]c3ccccc23)cc1	x	x	u	39.8µM	x	3.98µM
CC1=NN(c2ccccc2)C(=O)/C1=C/c1cn(C)c2ccccc12	n	11µM	n	5µM	6.3µM	n
CC(C)(C)c1cc[n+](CC(=O)Nc2cc(C(F)(F)F)ccc2N2CCOCC2)cc1	n	n	n	n	n	n
C=CCOc1ccc(/C=C/C(=O)OCC(=O)N(C)CC(=O)Nc2ccccc2Cl)cc1	n	n	n	n	n	x
CCCCCCn1cc(CN2CC(N3CCSCC3)CS2(=O)=O)nn1 (stereo not given)	n	x	x	x	x	x
CCN1C(=O)/C(=C/C2=Cc3ccccc3OC2C)SC1=S (stereo not given)	n	u	u	u	u	n
CCC(Sc1nc2ccccc2c2nc(CCc3c(C)n[nH]c3C)nn12)C(=O)Nc1ccc(OC)cc1 (stereo not given)	x	n	n	n	n	x
Cc1c(C(=O)N2CCCCC2)c(S(=O)(=O)Nc2cccc(Br)c2)c(C)n1C	n	n	n	n	n	n
Cc1nc(SCC(=O)N(C)Cc2ccco2)c2c(C)c(C)sc2n1	u	n	50µM	n	n	n
O=c1c2ccccc2sn1-c1ccc(S(=O)(=O)N2CCCC2)cc1	1.1µM	1.4µM	x	7.1µM	11µM	3.2µM
SMILES	PLK1 PBD block	HP1b binding inh	G9a inh	BAZ2B inh	JMJD2A Tudor inh	Sfp inh
COc1ccc(OC(=O)Nc2ccccc2)cc1	n	n	n	n	n	n
O=C(CC(=O)c1ccccc1)Nc1cccc([N+](=O)[O-])c1	n	x	x	x	x	x
Cc1cc(=O)n(C)c(=O)n1CCCCOc1ccc([N+](=O)[O-])cc1	n	n	n	n	n[11.4 µM]	n
CN1CCN(CCCNC(=O)c2ccc(/C=C3/Sc4ccccc4N(Cc4cccc(Cl)c4)C3=O)cc2)CC1	n	n	40µM	u	u	50µM
C[n+]1c(/C=C/c2ccc(O)cc2)ccc2ccccc21	n	u	18µM	n	n	n
Oc1cccc(/C=N/c2c(-c3ccco3)nc3ccccn23)c1	n	u	50µM	56µM	u	u
COC(CN(C(=O)CCl)C(C(=O)NC1CCCC(C)C1C)c1ccc(C)cc1)OC (stereo not given)	n	n	50µM	n	n	n
COCCCNC(=O)c1ccccc1Oc1ccccc1	n	n	n	n	n	n
C=C(C)Cn1c(SCC(=O)Nc2cccc(Cl)c2)nc2sc3c(c2c1=O)CCCC3	x	n	n	n	n	x
O=C1ON=C(c2ccccc2)/C1=C/c1ccc(OS(=O)(=O)c2ccccc2)cc1	6µM	u	8.9µM	50µM	79µM	n
O=C(CSc1ccc(-c2cccnc2)nn1)c1ccc([N+](=O)[O-])cc1	n	n	22µM	n	n	n
OC1CCN(C(=S)Nc2ccc(Nc3ccccc3)cc2)CC1	u	n	u	u	n	18µM
CCCCN1C(=O)/C(=c2\sc3nc(=O)c(-c4ccccc4)nn3c2=O)c2ccccc21	27µM	u	u	u	u	16µM
O=C(O)c1ccccc1Nc1ccccc1C(=O)O	n	n	79µM	n	u	n
N/C(=N\OC(=O)c1ccc(Cl)cc1Cl)c1ccccn1	u	n	89.1µM	n	n	n
C[C@H]1Cc2c(-c3ccccc3)nc3c(c2CO1)CN(C(=O)Nc1cccc(C#N)c1)CC3	x	x	x	x	x	n
CCOC(=O)c1sc(-c2ccccc2)cc1N	n	n	n	n	n	n
O=c1[nH]c(Nc2ccccc2Cl)cc2ccccc12	n	n	x	x	n	x
COc1ccc(Cn2c(C)nc([N+](=O)[O-])c2SCC(=O)O)cc1[N+](=O)[O-]	n	n	n	n	n	n
CC(=O)C(C(C)=O)c1c(Cl)c(O)c(O)c2c(C(=O)c3ccccc3)coc12	n	u	u	44.7µM	63.1µM	6.31µM
COc1cccc(-c2nc(-c3ccccn3)no2)c1OC	7.52µM	u	n[12.7 µM]	n	n[11.4 µM]	n
Cc1ccc(C)c(NC(=O)CCc2ccc(S(=O)(=O)NC3CCCCC3)cc2)c1	6.7µM	n	n	n	n[11.4 µM]	n
O=C(Nc1nnc(C2=COCCO2)o1)c1cccc(Br)c1	n	n	n	71µM	n	n
COc1ccccc1CNC(=O)c1ccccc1SCC(=O)NCc1ccco1	n	n	3.16µM	n	n	x
CCN(C(=O)CSc1nc2ccccc2n1Cc1ccc(C(=O)OC)cc1)c1ccccc1	x	n	n[12.7 µM]	n	n	x
SMILES	PLK1 PBD block	HP1b binding inh	G9a inh	BAZ2B inh	JMJD2A Tudor inh	Sfp inh
COc1cc(C(=O)OCC(=O)c2cc(C)n(C)c2C)cc(OC)c1OC	16.8µM	u	n	n	31.6µM	n
O=S(=O)(c1ccc(-c2ccccn2)s1)N1CCC2(CC1)OCCO2	n	n	x	n	n	n
O=C1C=C(O)CC(c2ccco2)C1 (stereo not given)	u	n	u	u	56µM	n
COc1ccc(NC(=O)[C@@H](NC(N)=O)C(C)C)cc1Cl	n	n	n	n	n	n
O=C(Nc1cccc([N+](=O)[O-])c1)Nc1cccs1	n	n	40µM	u	u	n
COc1cc2c(cc1OC)CN(C(=O)c1cc(S(=O)(=O)N3CCOCC3)ccc1Cl)CC2	n	n	50µM	n	u	n
CCOc1ccc(/C(O)=C2/C(=O)C(=O)N(c3ccccn3)C2c2ccc(F)cc2)c(C)c1 (stereo not given)	n	n	28µM	n	u	n
Cc1nn(C(=O)c2ccccc2F)c(C)c1S(=O)(=O)N1CCOCC1	x	n	u	n	n	x

Compound activity as filed in PubChem.
